According to PubChem BioAssay (NCATS):
Records with an inconclusive call do not appear. Unless noted, calls come from the whole dose curve; as a rule, active = well fitted curve in either direction with a large enough effect (not every such curve was filed as active); inconclusive = small, poorly fitted or top-dose-only effect, or another doubt; inactive = flat fitted curve, though single readings scatter.

What was measured:
[1] = AP1 Signaling Pathway (AID 357); details: ME-180 AP-1-bla reporter, EGF-induced, beta-lactamase ratio, 5 h; at 17.2 µM (top of the series) unless noted;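 note: ME-180 reporter cells stimulated with EGF at its EC50 level; % is set by controls: 0 for no effect and ±100 for the full control effect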
Procedure, shortened: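 A ratiometric CCF4 readout (405 nm excitation; 460 and 530 nm emission) quantified AP-1-driven beta-lactamase in ME-180 cells after 5 h with compound and EC50 EGF; AC50 values were derived for activators and inhibitors.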

[2] = NFAT Signaling Pathway (AID 444); details: Jurkat NFAT-bla M1, carbachol, beta-lactamase ratio, 5 h; at 17.2 µM (top of the series) unless noted;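 note: carbachol stimulus at about its EC50 of 1 µM final; % is set by controls: 0 for no effect and ±100 for the full control effect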
Procedure, shortened: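 Read-out: CCF4 FRET ratio (460 nm/530 nm) after 1 h RT dye loading, used for %activity and AC50 from titration series. Cells: Jurkat NFAT-β-lactamase/M1 line, treated with compound plus 1 uM carbachol for 5 h, 37 °C.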

[3] = Stat Signaling Pathway (AID 446); details: ME-180 (cervical carcinoma) SIE beta-lactamase reporter, IL-6 stimulated, 5 h; at 17.2 µM (top of the series) unless noted;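 note: ME-180 cervical cancer cells given 40 pM IL-6 alongside compound; SIE-controlled beta-lactamase reporter measured as 460/530 nm FRET emission ratio; % is set by controls: 0 for no effect and ±100 for the full control effect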
Procedure, shortened: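 FRET read-out (405 nm excitation, 460/530 nm emission) of a beta-lactamase reporter under a STAT-inducible element in ME-180 cervical carcinoma cells. Cells with compound receive 40 pM IL-6 for 5 h. Values are normalised to AC90 stimulation and AC90 JAK-inhibitor controls.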

[4] = biological target: Glucocorticoid receptor (Homo sapiens) (UniProt P04150); test: GR-GFP Redistribution (AID 450;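 active = compounds whose dose series gives a full or clear partial fitted curve of increased nuclear translocation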; note: potency is the fitted concentration of half-maximal effect)
Glucocorticoid receptor (Homo sapiens), sequence (P04150 whole entry, looked up): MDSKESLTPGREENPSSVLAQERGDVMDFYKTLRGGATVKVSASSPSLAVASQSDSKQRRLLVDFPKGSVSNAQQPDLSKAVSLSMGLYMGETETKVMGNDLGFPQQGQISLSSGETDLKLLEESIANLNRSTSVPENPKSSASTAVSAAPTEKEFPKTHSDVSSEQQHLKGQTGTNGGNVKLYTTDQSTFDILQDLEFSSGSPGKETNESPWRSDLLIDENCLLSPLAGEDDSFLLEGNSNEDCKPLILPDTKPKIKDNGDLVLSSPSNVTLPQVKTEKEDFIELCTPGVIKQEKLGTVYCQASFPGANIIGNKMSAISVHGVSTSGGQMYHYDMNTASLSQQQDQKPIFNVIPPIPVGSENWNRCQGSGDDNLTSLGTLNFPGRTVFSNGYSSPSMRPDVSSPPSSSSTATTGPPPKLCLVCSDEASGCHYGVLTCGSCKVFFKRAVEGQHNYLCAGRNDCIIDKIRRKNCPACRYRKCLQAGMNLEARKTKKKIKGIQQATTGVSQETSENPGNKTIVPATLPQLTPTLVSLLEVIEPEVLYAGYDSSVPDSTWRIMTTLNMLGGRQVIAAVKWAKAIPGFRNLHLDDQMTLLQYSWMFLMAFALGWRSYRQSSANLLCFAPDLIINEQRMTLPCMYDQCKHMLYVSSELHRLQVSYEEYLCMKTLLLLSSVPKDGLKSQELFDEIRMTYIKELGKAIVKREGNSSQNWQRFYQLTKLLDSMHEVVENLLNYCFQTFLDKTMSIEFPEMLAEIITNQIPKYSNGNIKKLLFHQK

COC(=O)CCc1c(C)[nH]c(C(=O)OCc2ccccc2)c1C
inactive: activity change, negative = inhibition [1] -13.9% | activity change, negative = inhibition [2] -4.78% | activity, negative = inhibition [3] 5.36% | Potency [4] > 20.6 µM

Cn1c(=O)[nH]c2cc(Cl)cnc21
inactive: activity change, negative = inhibition [1] 7.54% | activity change, negative = inhibition [2] 3.47% | activity, negative = inhibition [3] 5.04% | Potency [4] > 20.6 µM

Fc1ccc(OCCOCCNCC2CCCO2)cc1 (stereo not given)
inactive: activity change, negative = inhibition [1] 12.2% | activity change, negative = inhibition [2] -14.1% | activity, negative = inhibition [3] 21.6% | Potency [4] > 20.6 µM

Cc1ccc2c(c1)C(CCN)C(=O)N2Cc1ccccc1 (stereo not given)
inactive: activity change, negative = inhibition [1] 19.6% | activity change, negative = inhibition [2] -9.23% | activity, negative = inhibition [3] 5.36% | Potency [4] > 20.6 µM

CC(=O)C1=C(O)C(=O)N(c2cccc(C(=O)O)c2)C1c1ccc(F)cc1 (stereo not given)
inactive: activity change, negative = inhibition [1] 15.1% | activity change, negative = inhibition [2] 2.04% | activity, negative = inhibition [3] 4.06% | Potency [4] > 20.6 µM

CCn1c(SCC(=O)Nc2ccccc2C(=O)OC)nnc1-c1ccc(N)cc1
inactive: activity change, negative = inhibition [1] -23.2% | activity change, negative = inhibition [2] -3.89% | activity, negative = inhibition [3] 0.432% | Potency [4] > 20.6 µM

Cc1nc(N2CCOCC2)c(C#N)c2c1COC(C)(C)C2
inactive: activity change, negative = inhibition [1] 0.635% | activity change, negative = inhibition [2] 2.49% | activity, negative = inhibition [3] 7.32% | Potency [4] > 20.6 µM

O=C(Nc1ncn[nH]1)c1c(Cl)ccc(Cl)c1Cl
inactive: activity change, negative = inhibition [1] 13.1% | activity change, negative = inhibition [2] 1.62% | activity, negative = inhibition [3] -0.714% | Potency [4] > 20.6 µM

CCCCOc1ccc(C(=O)Nn2cnnc2)cc1
inactive: activity change, negative = inhibition [1] 15.5% | activity change, negative = inhibition [2] 4.61% | activity, negative = inhibition [3] 8.41% | Potency [4] > 20.6 µM

COc1ccccc1C1/C(=C(/O)c2cnn(-c3ccccc3)c2C)C(=O)C(=O)N1CCN(C)C (stereo not given)
inactive: activity change, negative = inhibition [1] -7.05% | activity change, negative = inhibition [2] 1.4% | activity, negative = inhibition [3] 2.75% | Potency [4] > 20.6 µM

CCOC(=O)c1c(C(C#N)C#N)cc(C)nc1C
inactive: activity change, negative = inhibition [1] 9.21% | activity change, negative = inhibition [2] -6.15% | activity, negative = inhibition [3] 1.48% | Potency [4] > 20.6 µM

O=C(NCc1ccco1)c1cnn2c1NC(c1ccccc1)CC2C(F)(F)F (stereo not given)
inactive: activity change, negative = inhibition [1] -8.13% | activity change, negative = inhibition [2] -2.99% | activity, negative = inhibition [3] -6.74% | Potency [4] > 20.6 µM

CCCCc1cc(=O)oc2c(CN3CCCC3)c(O)ccc12
inactive: activity change, negative = inhibition [1] 9.79% | activity change, negative = inhibition [2] 2.24% | activity, negative = inhibition [3] 3.31% | Potency [4] > 20.6 µM

CC(=O)OCC(=O)[C@H]1CC[C@H]2[C@@H]3CC=C4C[C@@H](O)CC[C@]4(C)[C@H]3CC[C@]12C
inactive: activity change, negative = inhibition [1] 12.9% | activity change, negative = inhibition [2] 4.8% | activity, negative = inhibition [3] -2.21% | Potency [4] > 20.6 µM

Cn1c(=O)[nH]c(=O)c2c1nc(Br)n2CCSc1nnnn1-c1ccccc1
inactive: activity change, negative = inhibition [1] -14.1% | activity change, negative = inhibition [2] 1.39% | activity, negative = inhibition [3] -8.23% | Potency [4] > 20.6 µM

CCSc1nc(O)c(C2OC(=O)c3c2ccc(OC)c3OC)c(=O)n1-c1ccccc1 (stereo not given)
inactive: activity change, negative = inhibition [1] -10.9% | activity change, negative = inhibition [2] 4% | activity, negative = inhibition [3] -4.52% | Potency [4] > 20.6 µM

CCc1c(C(=O)O)[nH]c2ccc(Br)cc12
inactive: activity change, negative = inhibition [1] 8.39% | activity change, negative = inhibition [2] -22% | activity, negative = inhibition [3] -0.02% | Potency [4] > 20.6 µM

Cc1cc(C)nc(NC2=NCC(=O)N2c2cccc(Cl)c2)n1
inactive: activity change, negative = inhibition [1] 3.62% | activity change, negative = inhibition [2] -0.714% | activity, negative = inhibition [3] 0.214% | Potency [4] > 20.6 µM

Cc1nn2c(-c3ccc(Cl)cc3)nnc2s1
inactive: activity change, negative = inhibition [1] -4.06% | activity change, negative = inhibition [2] -5.76% | activity, negative = inhibition [3] 14.5% | Potency [4] > 20.6 µM

O=C(CN1C(=O)c2ccccc2S1(=O)=O)NCCSCc1ccco1
inactive: activity change, negative = inhibition [1] -8.94% | activity change, negative = inhibition [2] 8.79% | activity, negative = inhibition [3] -4.36% | Potency [4] > 20.6 µM

Cc1nc2c(o1)CCc1ccccc1C2O (stereo not given)
inactive: activity change, negative = inhibition [1] 8.51% | activity change, negative = inhibition [2] 3.41% | activity, negative = inhibition [3] 5.73% | Potency [4] > 20.6 µM

COC(=O)c1ccc(C2/C(=C(\O)c3cccc(OC)c3)C(=O)C(=O)N2CCCN2CCOCC2)cc1 (stereo not given)
inactive: activity change, negative = inhibition [1] 3.85% | activity change, negative = inhibition [2] -2.61% | activity, negative = inhibition [3] 15.2% | Potency [4] > 20.6 µM

COc1ccc(C2NC3=C(CCC3)C3(C#N)C(OC)(OC)N=C(N)C23C#N)cc1 (stereo not given)
inactive: activity change, negative = inhibition [1] -8.29% | activity change, negative = inhibition [2] 6.55% | activity, negative = inhibition [3] -5.86% | Potency [4] > 20.6 µM

COc1ccc(Cn2c(CCCO)nc3ccccc32)cc1OC
inactive: activity change, negative = inhibition [1] -8.44% | activity change, negative = inhibition [2] 3.22% | activity, negative = inhibition [3] -4.44% | Potency [4] > 20.6 µM

CC1(C)Cc2c(C#N)c(SCCC#N)nc(N3CCOCC3)c2CS1
inactive: activity change, negative = inhibition [1] -12.8% | activity change, negative = inhibition [2] 3.6% | activity, negative = inhibition [3] -3.44% | Potency [4] > 20.6 µM
